Structures can show the parent of a compound that is named as a salt.
These compounds were tested on Saccharomyces cerevisiae BY4741 SeMeCo community (assay: z-score of subpopulation abundance vs DMSO median, subpopulation auxotrophic for HM; higher = larger share of this subpopulation than in DMSO controls). Details: 10 µM; 24 h; SM minimal medium; subpopulation (auxotrophy): HM.
Procedure: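 Fluorescent four-plasmid SeMeCo (self-establishing metabolically cooperating S. cerevisiae BY4741 community; plasmids pH-mRuby2, pL-mWasabi, pU-eCFP, pM-TagRFP657) was grown 24 h in minimal SM medium with each Selleck FDA-approved drug at 10 µM in 384-well plates. Cells were fixed and imaged by high-content confocal microscopy. For each auxotrophic subpopulation (and the prototroph), a z-score gives the deviation from the DMSO vehicle-control population median.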

| SMILES | z-score of subpopulation abundance |
| --- | --- |
| COc1ccc(C=O)cc1 [p-Anisaldehyde] | -0.95 |
| C[C@@H]1O[C@@H](O[C@H]2C[C@@H](O)[C@]3(CO)[C@H]4[C@H](O)C[C@]5(C)[C@@H](C6=CC(=O)OC6)CC[C@]5(O)[C@@H]4CC[C@]3(O)C2)[C@H](O)[C@H](O)[C@H]1O [Ouabain] | -0.63 |
| CN[C@@H]1[C@@H](O)[C@@H](O[C@@H]2[C@@H](O)[C@H](O[C@H]3O[C@H]([C@@H](C)O)[C@@H](O)[C@H](O)[C@H]3N)[C@@H](N)C[C@H]2N)OC[C@]1(C)O [Geneticin (G418 Sulfate)] | -0.26 |
| CNC1CC(N)C(O)C(OC2OC(CO)C(O)C3OC4(OC(C(N)CO)C(O)C(O)C4O)OC23)C1O (stereo not given) [Hygromycin B] | -1.16 |
| CC[C@H]1[C@@H]2C[C@H]3[C@@H]4N(C)c5ccccc5[C@]45C[C@@H]([C@@H]2[C@H]5O)N3[C@@H]1O [Ajmaline] | -0.37 |
| CN(C)[C@@H]1C(=O)C(C(N)=O)=C(O)[C@@]2(O)C(=O)C3=C(O)c4c(O)ccc(Cl)c4[C@@](C)(O)[C@H]3C[C@@H]12 [Chlortetracycline HCl] | -0.67 |
| CCN1CC2(OC(=O)c3ccccc3NC(C)=O)CCC(OC)C34C1C(CC23)C1(O)CC(OC)C2CC4C1(O)C2OC (stereo not given) [Lappaconitine] | -0.28 |
| N#Cc1nn(-c2c(Cl)cc(C(F)(F)F)cc2Cl)c(N)c1[S+]([O-])C(F)(F)F (stereo not given) [Fipronil] | -0.23 |
| Cn1cc(C2=C(c3cn(C4CCN(Cc5ccccn5)CC4)c4ccccc34)C(=O)NC2=O)c2ccccc21 | -1.56 |
| CC(=O)OCC1=C(C(=O)O)N2C(=O)C(N)C2SC1 (stereo not given) [7-Aminocephalosporanic acid] | -0.48 |
| CN(C)C(=O)Oc1ccc[n+](C)c1 [Pyridostigmine Bromide] | 0.07 |
| CN(C)C(=O)Oc1cccc([N+](C)(C)C)c1 [Neostigmine Bromide] | -0.54 |
| CCOC(=O)Nc1ccc(NCc2ccc(F)cc2)cc1N [Retigabine 2HCl] | 0.88 |
| C#C[C@]1(O)C=C[C@H]2[C@@H]3CCC4=CC(=O)CC[C@@H]4[C@H]3CC[C@@]21CC [Gestodene] | 0.34 |
| Oc1cccc2cccnc12 [8-Hydroxyquinoline] | 2.14 |
| C=CN1CCCC1=O.II [Povidone iodine] | 1.1 |
| Cc1cc(O)ccc1Cl [Chlorocresol] | -0.29 |
| CCN(C)C(=O)Oc1cccc([C@H](C)N(C)C)c1 [Rivastigmine] | -0.34 |
| CC(C)(O)C(Cl)(Cl)Cl [Chlorobutanol] | -0.53 |
| CC(=O)O[C@H]1C[C@@H]2CC[C@@H]3[C@H](CC[C@@]4(C)[C@H]3C[C@H]([N+]3(C)CCCCC3)[C@@H]4OC(C)=O)[C@@]2(C)C[C@@H]1[N+]1(C)CCCCC1 [Pancuronium dibromide] | -1.06 |

| SMILES | z-score of subpopulation abundance |
| --- | --- |
| Oc1cc(Cl)ccc1Oc1ccc(Cl)cc1Cl [Triclosan] | -1.82 |
| CN(C)[C@@H]1C(=O)C(C(N)=O)=C(O)[C@@]2(O)C(=O)C3=C(O)c4c(O)cccc4[C@@](C)(O)[C@H]3[C@H](O)[C@@H]12 [Oxytetracycline (Terramycin)] | 0.64 |
| CN1[C@@H]2CC[C@H]1C[C@@H](OC(=O)C(CO)c1ccccc1)C2 (stereo not given in full) [Atropine sulfate monohydrate] | -0.85 |
| CC(C)N(CCC(C(N)=O)(c1ccccc1)c1ccccn1)C(C)C (stereo not given) [Disopyramide] | 0.08 |
| O=c1[nH]c2ccccc2n1CCCN1CCC(n2c(=O)[nH]c3cc(Cl)ccc32)CC1 [Domperidone] | 0.27 |
| O=C(O[C@H]1C[C@H]2CC[C@@H](C1)[N+]21CCCC1)C(O)(c1ccccc1)c1ccccc1 [Trospium chloride] | 0.4 |
| CN1C(=O)COc2c(C(=O)NC3CN4CCC3CC4)cc(Cl)cc21 (stereo not given) [Azasetron HCl] | 0.88 |
| CN1[C@@H]2C[C@@H](OC(=O)[C@H](CO)c3ccccc3)C[C@H]1[C@@H]1O[C@@H]12 [Scopolamine HBr trihydrate] | -1.19 |
| CC(C)=CCOc1c2occc2cc2ccc(=O)oc12 [Imperatorin] | 1.29 |
| COc1ccc2[nH]cc(CCN)c2c1 [5-Methoxytryptamine] | -0.25 |
| C[N+]12CCC(CC1)C(OC(=O)C(O)(c1ccccc1)c1ccccc1)C2 (stereo not given) [Clidinium Bromide] | -0.38 |
| COc1ccc(C(CN(C)C)C2(O)CCCCC2)cc1 (stereo not given) [Venlafaxine] | -0.77 |
| CC[N+](C)(CC)CCOC(=O)C(O)(c1ccccc1)c1ccccc1 [Methylbenactyzine Bromide] | 0.02 |
| CCCCCCCCCCCCCCCC[n+]1ccccc1 [Cetylpyridinium Chloride] | 12.4 |
| COC(=O)C1=CCCN(C)C1 [Arecoline HBr] | 0.08 |
| CC[C@@]1(O)C(=O)OCc2c1cc1n(c2=O)Cc2cc3ccccc3nc2-1 [Camptothecin] | 0.23 |
| CN(C)[C@@H]1C(=O)C(C(N)=O)=C(O)[C@@]2(O)C(=O)C3=C(O)c4c(O)cccc4[C@@](C)(O)[C@H]3C[C@@H]12 [Tetracycline HCl] | 0.72 |
| C[CH2][Hg][S]c1ccccc1C(=O)[O-].[Na+] [Thimerosal] | 22.6 |
| COc1cc2c(cc1OC)C1CC(=O)C(CC(C)C)CN1CC2 (stereo not given) [Tetrabenazine (Xenazine)] | 0.63 |
| Nc1nc(N)nc(NC2CC2)n1 [Cyromazine] | 0.9 |
